Reference: paper PMC4336329 (PLoS ONE, 2015)
In all, about 310,000 compounds went through this assay and about 14,000 (4.5%) showed an effect of 50% or more. The effect is printed as a negative number. Shown is part of a subset that was picked to be rich in strong results.

Molecular target: human ether-à-go-go-related gene (hERG) potassium channel (human, UniProt Q12809)
Experiment: primary screen, population patch clamp on CHO cells stably expressing hERG; higher = less effect of the substance
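Note: peak tail current of the secondary pulse compared with the same well before compound.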

Sequence of human ether-à-go-go-related gene (hERG) potassium channel (Q12809 whole entry, looked up): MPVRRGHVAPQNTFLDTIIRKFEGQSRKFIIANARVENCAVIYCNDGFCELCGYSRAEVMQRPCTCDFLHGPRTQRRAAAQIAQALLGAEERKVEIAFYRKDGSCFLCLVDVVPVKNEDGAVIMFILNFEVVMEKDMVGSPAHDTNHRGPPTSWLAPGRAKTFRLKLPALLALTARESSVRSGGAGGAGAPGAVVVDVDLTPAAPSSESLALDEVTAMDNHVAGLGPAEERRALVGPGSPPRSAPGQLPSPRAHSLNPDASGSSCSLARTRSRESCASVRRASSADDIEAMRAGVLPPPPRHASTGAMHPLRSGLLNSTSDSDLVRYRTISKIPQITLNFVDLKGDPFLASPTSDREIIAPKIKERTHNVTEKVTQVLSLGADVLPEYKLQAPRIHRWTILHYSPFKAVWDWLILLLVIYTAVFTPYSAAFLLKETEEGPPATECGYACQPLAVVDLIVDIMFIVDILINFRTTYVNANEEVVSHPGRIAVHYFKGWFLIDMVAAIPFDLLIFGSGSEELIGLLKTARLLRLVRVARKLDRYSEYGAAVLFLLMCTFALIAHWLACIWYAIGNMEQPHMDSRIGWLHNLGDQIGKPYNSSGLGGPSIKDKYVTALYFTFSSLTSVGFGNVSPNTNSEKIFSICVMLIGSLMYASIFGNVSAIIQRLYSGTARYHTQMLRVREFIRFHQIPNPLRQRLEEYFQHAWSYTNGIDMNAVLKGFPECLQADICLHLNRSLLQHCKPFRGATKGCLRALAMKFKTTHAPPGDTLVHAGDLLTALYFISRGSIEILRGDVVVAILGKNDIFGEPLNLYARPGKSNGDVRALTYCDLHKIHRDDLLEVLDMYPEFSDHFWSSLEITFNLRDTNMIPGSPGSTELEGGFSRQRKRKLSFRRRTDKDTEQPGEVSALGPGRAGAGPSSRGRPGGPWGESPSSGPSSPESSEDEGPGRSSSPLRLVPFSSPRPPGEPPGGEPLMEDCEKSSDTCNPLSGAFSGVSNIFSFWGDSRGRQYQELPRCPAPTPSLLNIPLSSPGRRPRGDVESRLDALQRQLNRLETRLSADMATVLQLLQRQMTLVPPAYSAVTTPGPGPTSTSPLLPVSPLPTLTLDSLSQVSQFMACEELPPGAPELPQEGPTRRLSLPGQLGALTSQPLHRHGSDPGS

SMILES	hERG current change (%, negative = inhibition) at 10uM
CCCc1ccc(Oc2c(-c3ccc(O)c(C)c3O)n[nH]c2C)cc1	-13.2%
COc1ccc(CNC(=O)Cn2nnc(-c3ccc(NC(=O)C4CCCCC4)cc3)n2)cc1	14%
O=C(Cc1ccc(Cl)cc1)NCCN1CCN(C(=O)Cc2ccc(Cl)cc2)CC1	-53.4%
COc1ccc(CCNC(=S)Nc2ccc(S(=O)(=O)Nc3ncccn3)cc2)cc1OC	21.2%
CCN(CC)P(=O)(c1n(CC)cc[n+]1CC)N(CC)CC.[I-]	15.1%
Cc1ccc(-n2ncc(C(=O)Nc3ccc(Cl)cc3)c2C2CCNCC2)cc1C.Cl	-71.7%
Nn1cnnc1SCC(=O)Nc1ccc(C2CCCCC2)cc1	12.5%
CC(C)(C)NCCCOc1ccc(Cl)cc1C(C)(C)C.O=C(O)C(=O)O	1.96%
CC(C)CN(C(=O)COC(=O)CCSc1ccc(F)cc1)c1c(N)n(Cc2ccccc2)c(=O)[nH]c1=O	10.1%
COC(=O)c1ccc(-n2cnc(Cl)n2)c(F)c1	-7.27%
Cc1ccc2nc(N(CCCN(C)C)C(=O)c3ccc4ncsc4c3)sc2c1	-61.4%
Cc1ccccc1C(=O)NC1CCN(Cc2nnnn2C2CCCC2)CC1	3.85%
O=C(C1CCN(c2ncnc3c2nc2n3CCCCC2)CC1)N1CCN(c2cccc(Cl)c2)CC1	-36.7%
Cc1cccc(C)c1NC(=O)C(NC=O)c1ccccc1Cl (stereo not shown)	0.855%
c1ccc2c(c1)OCCOCCOCCOCCOc1ccccc1OCCOCCOCCO2	-62.1%
CC(C)C(c1nnnn1Cc1ccc(F)cc1)N1CCN(C2CCCC2)CC1 (stereo not shown)	-38.2%
CCn1c(CSc2nc3ccccc3s2)nnc1SCC(=O)c1ccc(Cl)cc1	6.76%
CC(=O)N1CCN(c2ccccc2NC(=O)COc2ccc(Br)cc2)CC1	-9.2%
CN(CC(=O)Nc1ccccc1Cl)C(=O)COC(=O)C1CCN(c2ccc(C(F)(F)F)cn2)CC1	-29.8%
CSc1nnc(C)c(=O)n1COC(=O)COc1ccc2ccccc2c1	-7.33%
N#C/C(=N\Nc1ccc(Br)cc1)C(=N)N1CCOCC1	-68.9%
COc1ccc(-c2cc(C)no2)cc1S(=O)(=O)N1CCN(c2ccccn2)CC1	-63.7%

SMILES	hERG current change (%, negative = inhibition) at 10uM
Cl.O=C(c1ccc2c(c1)OCCO2)N1CCN(Cc2ccccc2)CC1	2.59%
COc1cccc(N2CCN(C(=O)NC3CCCCC3)CC2)c1	2.57%
c1ccc(CC2CCN(C3=Nc4cccc5cccc3c45)CC2)cc1	-80%
Cc1ccc(-c2csc(NC(=O)c3ccc(Br)cc3)c2C(=O)O)cc1	46.9%
Br.O=C(c1ccc(Br)cc1)c1sc(N2CCOCC2)nc1-c1ccccc1	-1.44%
Cc1ccn2cc(CSc3ccccc3N)nc2c1	-29.1%
CCOC(=O)c1ccc2ncc(C(=O)OCC)c(NCCN3CCOCC3)c2c1	-48.5%
O=C(Nc1nccs1)c1cc(Cl)ccc1[N+](=O)[O-]	-9.55%
CN(c1ccc(OCC(=O)N2CCN(c3ccc(F)cc3)CC2)cc1)S(=O)(=O)c1cccs1	-58.7%
COC(=O)c1c(NC(=O)c2cccnc2Cl)sc(C(=O)N(C)C)c1C	-6.44%
O=C(CN1CCC(NC(=O)c2ccccc2)CC1)NCc1ccccc1F	-20.6%
Clc1ccc(-c2cn(-c3ccccc3)c3[n+]2CCS3)cc1.[Br-]	-59.4%
Cc1cc(C(=O)CN2C(=O)NC3(CCCC3)C2=O)c(C)n1-c1ccc2c(c1)OCO2	-28.5%
COC(=O)c1c(-c2ccc(F)cc2)csc1NC(=O)c1ccco1	22.9%
O=[N+]([O-])c1ccc(Nc2ccccn2)c([N+](=O)[O-])c1	-4.46%
CS(=O)(=O)c1ccc(-c2cccc(NC(=O)COc3ccc(Cl)cc3)c2)nn1	6.7%
CN1CCN(c2ccc(S(=O)(=O)N3CCCCC3)cc2NC(=O)c2cccc([N+](=O)[O-])c2)CC1	-65.8%
Cl.c1ccc2c(N3CCOCC3)c3c(nc2c1)CCC3	-35.2%
CCN(CC(=O)Nc1c(F)cccc1F)C(=O)Cc1csc(-c2ccc(OC)c(OC)c2)n1	-2.82%
CC(=O)N1CCc2[nH]c3ccccc3c2C1	4.55%
Cc1nc(Nc2ccccc2C(F)(F)F)sc1C(=O)N(C)C	21.7%
CN1CCN(C(=O)CCC(=O)c2ccc(F)cc2)CC1	8.49%

SMILES	hERG current change (%, negative = inhibition) at 10uM
CSc1ccccc1OCc1cc(C(=O)NCCCc2ccccc2)no1	12.9%
CCOC(=O)C1CCN(c2c(N3CCCC(C(=O)OCC)C3)c(=O)c2=O)CC1 (stereo not shown)	-22.8%
CSc1nnc2ccc(-c3cccs3)nn12	-8.27%
Cc1c(Cc2ccccc2)c(=O)oc2cc(OCC(=O)N3CCC(C(=O)O)CC3)ccc12	6.24%
CCC(Oc1ccccc1)C(=O)Nc1ccccc1N1CCCCC1 (stereo not shown)	5.6%
Cc1ccc(NC(=O)CSCC(=O)Nc2cc(Cl)ccc2N2CCN(C)CC2)cc1	-53.1%
CCc1nc(Nc2ccc(N3CCN(C(C)=O)CC3)cc2)c2oc3ccccc3c2n1.Cl	-43.7%
COCCCNc1nc2c(c(=O)[nH]c(=O)n2C)n1CC(O)COc1ccccc1C (stereo not shown)	-7.62%
CCN(CC)/C(=N\S(=O)(=O)c1ccc(F)cc1)c1ccccc1	8.34%
O=C(COC(=O)CNC(=O)c1ccco1)Nc1ccccc1OC(F)F	11.6%
Cc1cc(NC(=O)CSCC(=O)N2CCN(c3cccc(C(F)(F)F)c3)CC2)no1	-11.3%
O=C(N/N=C/c1cccc(Oc2ccc([N+](=O)[O-])cc2[N+](=O)[O-])c1)c1cncc(Br)c1	-32.1%
COc1ccc(NS(=O)(=O)c2cccc(C(=O)N3CCC3)c2)cc1	10.5%
CCCN(CCC)CC(O)COc1ccccc1C(=O)Nc1ccccc1.Cl (stereo not shown)	-68.2%
COc1cc(OC)cc(C(=O)NNC(=O)CCOc2ccccc2OC)c1	7.89%
OC(COc1ccccc1CNCc1cccnc1)CN1CCc2ccccc2C1 (stereo not shown)	-34.2%
Cl.OC(COCc1cccs1)CN1CCCCCC1 (stereo not shown)	-21.9%
Clc1ccc(Cn2c(-c3cccnc3Cl)nc3ccccc32)cc1	-70.7%
Cc1cc(N2CCN(C)CC2)nc2ccccc12	-0.28%
COC(=O)c1sccc1NC(=S)N1C(C)CCCC1C (stereo not shown)	-7.4%
O=c1oc2ccccc2c(Cl)c1CN1CCCCC1	24.1%
Cc1ccccc1C(=O)Oc1ccc2ccc(O)cc2c1	14.5%

SMILES	hERG current change (%, negative = inhibition) at 10uM
CNc1ccc(Br)cc1C(O)c1ccccc1 (stereo not shown)	-3.18%
O=C(CN1CCN(Cc2ccccc2)CC1)N/N=C/C=C/c1ccccc1[N+](=O)[O-]	-74.2%
O=C(Nn1cnc2ccccc2c1=O)c1ccccc1	12.7%
CN(C)CC/C=C1\c2cc(Cl)ccc2Sc2cc(F)c(F)cc21.Cl	1.25%
COc1ccc(S(=O)(=O)N2CCCCCC2)cc1C(=O)N(C)Cc1ccc(Cl)cc1Cl	-23.1%
CN(C)CCCNc1ncnc2scc(-c3ccccc3)c12.O=C(O)C(=O)O	-27.9%
CCCS(=O)(=O)N1CCC(C(=O)N2CCC(Cc3ccccc3)CC2)CC1	-63%
Cc1nnc(OCc2nc3ccccc3n2C)c2ccccc12	-27.4%
CN1CCN(C(=O)/C(=C/c2cn(S(=O)(=O)N(C)C)c3ccccc23)NC(=O)c2ccccc2Cl)CC1	20.2%
CCCCCC(=O)N1CC2(CC(c3cccc(NC(=O)CC)c3)=NO2)C[C@H]1C(N)=O (stereo partly shown)	-11.6%
COC(=O)c1cc(N2CCNCC2)nc2ccccc12.Cl	-17%
CN1C=CC=C/C1=C1\SC(=S)N(N)C1=O	26.4%
CCn1ccnc1CN1CCCC(C(=O)c2ccc3c4c(cccc24)CC3)C1 (stereo not shown)	-77.4%
CCn1cc(C(=O)NCCCN2CC(C)CC(C)C2)c(=O)c2cc(S(=O)(=O)N(C)C)ccc21 (stereo not shown)	-55.5%
Cc1cc(C)c(S(=O)(=O)N2CCN(c3ccccc3)CC2)c(C)c1	16.5%
Cc1ccc(S(=O)(=O)N2CCCCC2)cc1NC(=O)CSc1nnc(N)s1	-20.2%
CCOCCCNC(=S)Nc1ccc2nc(N3CCCC3)cc(C)c2c1	-73.3%
O=c1oc2ccccc2cc1-c1cn2cccnc2n1	1.91%
CCn1c(SCC(=O)Nc2nc(C)cs2)nnc1-c1ccco1	-50.8%
COc1cccc(OCCn2cc(C=O)c3ccccc32)c1	15.2%
COC(=O)c1ccc2nc(C)cc(Nc3ccccc3C)c2c1.Cl	-47.5%
Cc1nc2c(-c3ccccc3)cnn2c(N2CCOCC2)c1C	11.8%
